Screening results deposited in PubChem BioAssay by National Center for Advancing Translational Sciences (NCATS).
Rows were chosen to be rich in hits. Some 5.5% of all compounds tested hit in one or more screens of this group.
Mito fusion act – blocks mitochondrial division or promotes mitochondrial fusion; S. cerevisiae fusion-defective mutant growth rescue, CellTiterGlo 48 h; Potency, µM (top dose mostly 46.1 µM), most hits filed as activators; 320,000 tested, 0.23% active; also: nearly all actives have a fitted effect of over 45% in size
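Yeast fusion mutant, YPEG (non-fermentable carbon), compound, 48 h at 37C non-permissive; CellTiterGlo added, 10 min RT, luminescence read. Rescued growth = division inhibition.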
Chronic BCR inh – blocks chronic active B-cell receptor signaling | ABC-DLBCL IkBa-CBG/CBR reporter, luminescence ratio, 4 h | Potency, µM (doses to about 46.1 µM), usual class: inhibitors | 340,000 tested, 0.05% active; active = well fitted inhibition curve with a large enough effect in the signal ratio, with a control signal flat, not every such curve was filed as active; inconclusive = small, poorly fitted or top-dose-only effect, or effect the other way, or a change in a side signal; the % refers to the signal ratio
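TMD8 ABC-DLBCL cells carrying doxycycline-inducible green luciferase fused to IkappaBalpha plus unfused red luciferase were exposed to compounds (up to 46 uM) for 4 hrs at 37C. Activity came from the overlap-corrected green/red luminescence ratio.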
uPA generation – inhibitors of cell surface uPA generation; cell surface uPA generation assay, qHTS; Potency, µM (doses to about 38.3 µM), actives largely listed as inhibitors; 330,000 tested, 0.31% active; active = well fitted inhibition curve with a large enough effect; inconclusive = small, poorly fitted or top-dose-only effect; inactive = no such curve, though single readings can be large or run the other way; tested in mouse RAW 264.7 cells; also: nearly all actives have a fitted effect of over 55% in size
a7 integrin act – activates integrin-mediated alleviation for muscular dystrophy; alpha7betagal myoblasts, beta-gal FDG fluorescence, 48 h; Potency, µM (doses to about 38.3 µM), usual class: activators; 350,000 tested, 0.064% active; AID 624291; also: nearly all actives have a fitted effect of over 60% in size
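alpha7betagal+/- myoblasts (passage 13, 250/well) treated 48 h at 37C with compounds at 1:260 dilution of DMSO stock. Lysed, then beta-galactosidase activity read as FDG fluorescence (ex 480/em 540) after 30 min, with pre-read for autofluorescence.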
RORgamma inh – ROR gamma (mouse) transcription inhibition. 310,000 tested, 5.4% active. AID 2551. Drosophila S2 Gal4-RORgamma UAS-luciferase reporter, 20 h. Potency, µM (series often up to 53.6 µM), most hits filed as inhibitors; also: nearly all actives have a fitted effect of over 60% in size
Target sequence (P51450 whole entry, looked up, the tested form may be a part): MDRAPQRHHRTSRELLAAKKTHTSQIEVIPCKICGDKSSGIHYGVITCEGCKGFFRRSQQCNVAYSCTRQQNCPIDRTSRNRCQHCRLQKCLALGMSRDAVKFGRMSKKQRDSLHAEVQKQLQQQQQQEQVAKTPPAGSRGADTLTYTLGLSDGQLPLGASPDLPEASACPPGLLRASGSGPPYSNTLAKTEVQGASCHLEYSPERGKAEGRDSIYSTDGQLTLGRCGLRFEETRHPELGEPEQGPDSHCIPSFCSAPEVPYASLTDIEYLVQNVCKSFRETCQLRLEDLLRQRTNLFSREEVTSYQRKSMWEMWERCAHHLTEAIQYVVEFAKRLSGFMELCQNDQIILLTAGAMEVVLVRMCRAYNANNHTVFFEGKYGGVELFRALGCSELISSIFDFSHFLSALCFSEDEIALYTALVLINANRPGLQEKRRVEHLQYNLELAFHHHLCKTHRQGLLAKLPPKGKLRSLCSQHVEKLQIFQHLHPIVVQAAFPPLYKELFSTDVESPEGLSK
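Schneider cells (Drosophila), stable Gal4 DBD–ROR gamma + UAS-luc; 1 hr cmpd preincubation; Cu2+ induction 700 uM final; 20 hr ambient; luminescence.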
VP16 counter – inhibits Gal4-VP16 luciferase reporter, ROR gamma counter-screen; Drosophila S2 Gal4-VP16 UAS-luciferase, luminescence, 20 h; Potency, µM (doses to about 53.6 µM), hits mostly inhibitors; 310,000 tested, 3.5% active; AID 2546;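 also: Gal4-VP16 expression switched on by copper sulfate through the metallothionein promoter; nearly all actives have a fitted effect of over 50% in size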
Numbers stand for hits; [ ] = remark or other dose. Unless noted, calls follow the shape of the dose curve; as a rule, active = well fitted curve in the direction sought with a large enough effect; inconclusive = small, poorly fitted or top-dose-only effect, or another doubt; inactive = no such curve, though single readings can be large; an effect the other way counts as inactive or inconclusive.

`CC1CCC/C(=N\NC(=S)NCc2ccccc2)C1` (centres undefined) gave Mito fusion act inactive, Chronic BCR inh inactive, uPA generation inactive, a7 integrin act inactive, RORgamma inh 11.2µM and VP16 counter inconclusive.
`O=C(NCCNc1ccnc2cc(Cl)ccc12)c1ccccc1F` gave Mito fusion act inactive, Chronic BCR inh inactive, uPA generation inactive, a7 integrin act inactive, RORgamma inh inconclusive and VP16 counter 11µM.
`Cc1ccc(-n2c(N)c(-c3nc4ccccc4n3C)sc2=S)cc1` gave Mito fusion act inactive, Chronic BCR inh inconclusive, uPA generation inactive, a7 integrin act inactive, RORgamma inh 5µM and VP16 counter inconclusive.
Screening Cc1cnc(CNc2ncncc2-c2ccccc2CN(C)C)cn1 returned RORgamma inh inconclusive and VP16 counter inactive.
Cn1cccc1/C=N/NC(=O)c1cc2ccccc2cc1O was read as Mito fusion act inactive, Chronic BCR inh inconclusive, uPA generation inactive, a7 integrin act inactive, RORgamma inh 1.4µM and VP16 counter 2µM.
`COCCn1c(=O)cnc2cnc(Oc3ccc(OC)cc3)nc21` gave RORgamma inh inactive and VP16 counter inactive.
CC1=CC(C)(C)Nc2ccc(OC(=O)c3cccnc3)cc21 was read as Mito fusion act inactive, Chronic BCR inh inconclusive, uPA generation inactive, a7 integrin act inactive, RORgamma inh 0.5µM and VP16 counter 0.79µM.
`O=C(O)c1cccc([N+](=O)[O-])c1C(=O)Nc1ccc2ccccc2c1` gave Mito fusion act inactive, Chronic BCR inh inactive, uPA generation inactive, a7 integrin act inactive, RORgamma inh inconclusive and VP16 counter inconclusive.
O=C(NN(c1ccccc1)c1ccccc1)c1ccc([N+](=O)[O-])o1 was read as Mito fusion act inactive, Chronic BCR inh inconclusive, uPA generation inactive, a7 integrin act inactive, RORgamma inh inconclusive and VP16 counter inactive.
For CCOC(=O)C1=C(C)N=C2SC(C(=O)OC)=CC(=O)N2C1c1ccc(OC)cc1 (centres undefined) the results were Mito fusion act inactive, Chronic BCR inh inactive, uPA generation inactive, a7 integrin act inactive, RORgamma inh 1.8µM and VP16 counter inconclusive.
`CC1(C)CC(=O)c2c(O)cc(OCC(=O)Nc3ccc(CCO)cc3)cc2O1` gave Mito fusion act inactive, Chronic BCR inh inactive, uPA generation inactive, a7 integrin act inactive, RORgamma inh inactive and VP16 counter inactive.
For CN(C)c1ccc(/C=N/NC2=NS(=O)(=O)c3ccccc32)cc1 the results were Mito fusion act inactive, Chronic BCR inh inactive, uPA generation inactive, a7 integrin act inactive, RORgamma inh 4µM and VP16 counter 5.6µM.
`CC(C)C[C@H](NC(=O)[C@H](Cc1ccccc1)NC(=O)[C@H](Cc1ccccc1)NC(=O)[C@@H](N)CO)C(=O)N[C@@H](CCCN=C(N)N)C(=O)N[C@@H](CC(N)=O)C(=O)O` gave RORgamma inh inactive and VP16 counter inactive.
For O=C(Nc1ccccn1)c1ccc2c(c1)OCO2 the results were Mito fusion act inactive, Chronic BCR inh inconclusive, uPA generation inactive, a7 integrin act inactive, RORgamma inh inactive and VP16 counter inconclusive.
CN(CC(=O)Nc1cccc(F)c1)C(=O)CCC1CCCCC1 was read as Mito fusion act inactive, Chronic BCR inh inactive, uPA generation inactive and a7 integrin act inactive.
CNC(=S)NN=C(C)c1ccc(OC)cc1O was read as uPA generation inactive and a7 integrin act inactive.
N#CSCC(=O)c1cccc2ccccc12 was read as Mito fusion act inactive, Chronic BCR inh inconclusive, uPA generation inactive, a7 integrin act inactive, RORgamma inh 11µM and VP16 counter inconclusive.
Screening CCOc1ccc(C(C)NC(=S)NCc2ccc(Cl)cc2)cc1 (centres undefined) returned Mito fusion act inactive, Chronic BCR inh inactive, uPA generation inactive, a7 integrin act inactive, RORgamma inh 0.794µM and VP16 counter 12.6µM.
Screening CCOC(=O)c1cnc(-n2nc(C)cc2C)nc1N1CC(C)OC(C)C1 (centres undefined) returned uPA generation inactive and a7 integrin act inactive.
For Cc1nn(-c2ccccc2)cc1C(=S)Nc1ccccc1 the results were Mito fusion act inactive, Chronic BCR inh inactive, uPA generation inactive, a7 integrin act inactive, RORgamma inh 11µM and VP16 counter inactive.
COc1cc(C(=O)NNc2nc3cc4c(cc3s2)OCO4)cc(OC)c1OC was read as Mito fusion act inactive, Chronic BCR inh inactive, uPA generation inactive, a7 integrin act inactive, RORgamma inh inconclusive and VP16 counter 12.6µM.
Screening N#Cc1c(NC(=O)C2CC2)sc2c1CCCCC2 returned Mito fusion act 15.8µM, Chronic BCR inh inactive, uPA generation inactive, a7 integrin act inactive, RORgamma inh inactive and VP16 counter inactive.
CCCCN(CCCC)C(=S)NC(=O)c1ccccc1Cl was read as Mito fusion act inactive, Chronic BCR inh inconclusive, uPA generation inactive, a7 integrin act inactive, RORgamma inh 0.71µM and VP16 counter 2µM.
CCn1nc(NC(=O)c2ccccn2)c2cc3cc(C)ccc3nc21 was read as Mito fusion act inactive, Chronic BCR inh inactive, uPA generation inactive, a7 integrin act inactive, RORgamma inh 5.01µM and VP16 counter 7.08µM.
For CCCOc1ccc(C(=O)NNC(=S)NC(=O)c2ccccc2[N+](=O)[O-])cc1 the results were Mito fusion act inactive, Chronic BCR inh inconclusive, uPA generation inactive, a7 integrin act inactive, RORgamma inh 18µM and VP16 counter 20µM.
`Cc1ccc(-c2cc(-c3ccccc3C)[nH]n2)c(O)c1` gave Mito fusion act inconclusive, Chronic BCR inh inconclusive, uPA generation inactive, a7 integrin act inactive, RORgamma inh 0.794µM and VP16 counter 1.41µM.
CCc1ccn2cc(-c3ccc4c(c3)OCO4)nc2c1 was read as Mito fusion act inactive, Chronic BCR inh inconclusive, uPA generation inactive, a7 integrin act inactive, RORgamma inh 1.1µM and VP16 counter 4.5µM.
Screening O=C1CN(C(=O)Cn2ncc(Cl)c(Cl)c2=O)c2ccccc2N1 returned Mito fusion act inactive, Chronic BCR inh inconclusive, uPA generation inactive, a7 integrin act inactive, RORgamma inh 11µM and VP16 counter inconclusive.
CC(C)CC(=O)Nc1ccccc1N1CCCC1 was read as Mito fusion act inactive, Chronic BCR inh inactive, uPA generation inactive, a7 integrin act inactive, RORgamma inh inactive and VP16 counter inactive.
`Cc1nc2ccc(-c3nc4cc(N)ccc4o3)cc2[nH]1` gave Mito fusion act inactive, Chronic BCR inh inconclusive, uPA generation inactive, a7 integrin act inactive, RORgamma inh 16µM and VP16 counter inconclusive.
